# Experimental data published in PubChem BioAssay (NCI).
# Compounds without any hit were thinned out: in the full panel of roughly 83,000, 20% have a hit.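 48-hour exposure, single concentration, 96-well plates; percent growth endpoint where 0 means no net growth. Active: below 10.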 Unmarked numbers belong to inactive results. Calls of active or inactive are those of the source.
# Tests used:
# Assay in all cases: NCI-60 one-dose screen, 48 h (100 = growth as untreated, 0 = no growth, -100 = all killed)
# Conditions in all cases: 10 µM unless noted
# SK-MEL-2 melanoma = tested on: SK-MEL-2 melanoma
# EKVX NSCLC = tested on: EKVX NSCLC
# SN12C renal = tested on: SN12C renal
# UO-31 renal = tested on: UO-31 renal
# TK-10 renal = tested on: TK-10 renal
# ACHN renal = tested on: ACHN renal
# CAKI-1 renal = tested on: CAKI-1 renal
# A498 renal = tested on: A498 renal
# CCRF-CEM leukemia = tested on: CCRF-CEM leukemia
# MOLT-4 leukemia = tested on: MOLT-4 leukemia
# SR leukemia = tested on: SR leukemia
# RPMI-8226 leukemia = tested on: RPMI-8226 leukemia
# OVCAR-8 ovarian = tested on: OVCAR-8 ovarian
# OVCAR-5 ovarian = tested on: OVCAR-5 ovarian
# OVCAR-4 ovarian = tested on: OVCAR-4 ovarian
# SK-OV-3 ovarian = tested on: SK-OV-3 ovarian
# IGROV1 ovarian = tested on: IGROV1 ovarian
# OVCAR-3 ovarian = tested on: OVCAR-3 ovarian
# HS 578T breast = tested on: HS 578T breast
# NCI/ADR-RES ovarian = tested on: NCI/ADR-RES ovarian
Structure (SMILES),growth (SK-MEL-2 melanoma) [%],growth (EKVX NSCLC) [%],growth (SN12C renal),growth (UO-31 renal),growth (TK-10 renal) [%],growth (ACHN renal),growth (CAKI-1 renal),growth (A498 renal),growth (CCRF-CEM leukemia),growth (MOLT-4 leukemia),growth (SR leukemia),growth (RPMI-8226 leukemia),growth (OVCAR-8 ovarian),growth (OVCAR-5 ovarian) [%],growth (OVCAR-4 ovarian) [%],growth (SK-OV-3 ovarian) [%],growth (IGROV1 ovarian),growth (OVCAR-3 ovarian),growth (HS 578T breast),growth (NCI/ADR-RES ovarian)
CN1CCN(c2ccc(NC(=O)c3cncnc3Nc3ccc(OCc4cccc(F)c4)c(Cl)c3)cc2)CC1,120,98.6,63.9%,25%,103,89.3%,81.5%,70.8%,16.2%,6.75% (active),14.9%,70.2%,76.7%,76.3,72.1,103,91.6%,81.7%,75%,75.2%
CC1=C2[C@@H](CC1)[C@]1(C)O[C@@](C3CCCCC3)(C[C@H]1OC(=O)CO)[C@H]2OC(=O)/C=C/c1ccccc1,80.3,83.3,32.1%,-5.9% (active),97.6,3.28% (active),78.4%,-89.9% (active),78.5%,67.9%,52.1%,58.5%,5.17% (active),88.8,92.9,86,85.1%,85%,-15.2% (active),-2.43% (active)
COc1ccc(C2=CN3CC=CC3CC2=O)cc1 (stereo not given),96.2,87.3,109%,103%,82.5,102%,95.8%,111%,106%,96%,94.4%,104%,103%,110,98.9,102,104%,102%,104%,103%
COc1cccc(/C=C/C(=O)c2cc3c(N)c(C(=O)Nc4cccc5ccccc45)sc3nc2C)c1,24.2,39.9,-27.9% (active),16.9%,32,35%,17.2%,4.07% (active),7.04% (active),16.8%,12.5%,-18.9% (active),3.72% (active),15.8,56.8,56.2,-3.98% (active),-17% (active),15%,4.18% (active)
c1ccc2c(c1)CCCc1nnc3nc4ccccc4n3c1-2,70.5,37.7,48%,29.9%,41.6,35.1%,22%,54.8%,31.5%,31.6%,20.5%,31.6%,38.5%,37.8,17.9,50.3,43.7%,23.6%,77.1%,24.6%
CCCCNC(=O)c1cc([N+](=O)[O-])cc(C2CCCCC2)c1O,19.5,33.6,31.9%,24.8%,49.1,61.5%,35.3%,21.5%,36.5%,27.1%,84.1%,17%,43.9%,78.6,14.3,40.3,43.2%,23.1%,48.3%,49.6%
CCCn1nc(C(=O)N(C)Cc2ccccc2)c2c1CCC(N1CCc3ccccc31)C2 (stereo not given),106,95.2,98.9%,81.4%,105,96%,86.7%,95.9%,96.6%,89.9%,104%,90.8%,93.4%,92.2,102,112,85.1%,102%,96.4%,94.4%
COc1ccc(N2CCN(C(=O)c3sc4nc(C)c(Br)c(C)c4c3N)CC2)cc1,85.1,79.9,95.9%,59.4%,115,92.6%,82.6%,103%,97.8%,93%,97.4%,98.5%,97.6%,90.5,90.6,90.1,91.2%,98.3%,92.8%,101%
CC(=O)OC(c1ccccc1)C1CCOC1=O (stereo not given),96.5,78.8,102%,-82.3% (active),92.4,96.5%,75.2%,98.7%,109%,82.8%,122%,111%,104%,86.8,88.3,106,102%,102%,111%,97%
COc1cc(-c2nc3c(ncc4ccc(=O)n(-c5ccccc5)c43)s2)cc(OC)c1OC,88.4,53.3,73.9%,24.9%,54,79%,67.4%,6.71% (active),74.1%,69.5%,74.5%,52.9%,88.3%,73.5,72.8,80,53.5%,79.7%,52.6%,73.1%
COc1cccc(-c2cc(-c3cccc(Cl)c3)c(C#N)c(=O)[nH]2)c1,60.8,90.4,85.2%,71.5%,95.9,94.2%,64.9%,45.8%,28.2%,64.8%,45.5%,64.3%,89.6%,96.7,73,81,71.8%,51%,49.3%,69.2%
COc1cc(OC)cc(-c2ccc(-c3ccc(C(=N)N)o3)o2)c1,88.1,85.2,53%,67.3%,83.7,72.6%,81.3%,68.5%,48.3%,31.4%,-17.3% (active),20.6%,64.3%,83.5,85.5,88.2,58.1%,25.7%,78%,68.9%
C/C=C(/C)n1cnc2c(Nc3ccccn3)nc(Cl)nc21,97.1,96.9,94.1%,80.8%,114,99.9%,94.2%,111%,104%,100%,105%,98.2%,100%,98.4,105,111,103%,111%,97.8%,108%
CC/C=C\C[C@H](O)C/C=C1/C(=O)C=C[C@@H]1C/C=C\CCCC(=O)O,62.2,105,46.2%,74.3%,103,84.5%,83.9%,90.9%,4.11% (active),5.7% (active),10.3%,10.1%,20%,128,74.8,116,99.2%,14.8%,85%,78.3%
O=C1/C(=C/c2ccc(O)c(O)c2)COc2ccc(-c3ccccc3)cc21,59,78.8,13.9%,-64.6% (active),25.8,15.3%,4.86% (active),30.7%,16.2%,10.9%,-20% (active),-13.1% (active),26.5%,50.6,26.6,81.1,-13.1% (active),20.2%,15%,19.2%
